Screening data (PubChem)
eIF4H inh: human eIF4H binding inhibitors, primary screen, translation initiation inhibitor project, biochemical, uHTS, fluorescence polarization; AID 2012, 2009; inhibition, % at 35 µM; eIF4H fluorescence polarization binding assay; 0.94% of 290,000 active;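 note: calls also rest on retests at 20 µM and on dose response follow-up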
eIF4E 4G PPI: eIF4E–eIF4G protein interaction inhibitors, primary screen, biochemical, uHTS, TR-FRET, eIF4GI fragment. Eukaryotic translation initiation factor 4E (Mus musculus) + Eukaryotic translation …. TR-FRET eIF4E-eIF4GI(517-606) binding, 2 h. inhibition, % at 21.7 µM. 0.37% of 220,000 active;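 active = inhibition above about 30%, limit read from the data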
MLLE-PAM2 inh: inhibitors of PABP1 MLLE–PAM2 peptide binding, primary screen, biochemical, fluorescence polarization, FITC-PAM2, GST-MLLE; Polyadenylate-binding protein 1 (Homo sapiens), P11940; inhibition, % at 20 µM; 0.36% of 360,000 active; in the data active = inhibition above about 35%, passing the limit was not always enough
PABP FP inh: PABP poly(A) RNA binding inhibitors, primary screen, biochemical, fluorescence polarization, uHTS. AID 2014, 2009. calls only at 35 µM. Polyadenylate-binding protein 1 (Homo sapiens), P11940. 1% of 290,000 active;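 note: calls also rest on retests at 20 µM and on dose response follow-up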
EBV gp42 block: Epstein-Barr virus gp42 inhibitors, primary screen, biochemical, uHTS, fluorescence polarization; 0.42% of 220,000 active; Fluorescence polarization binding assay, mP read-out; Glycoprotein 42 (Epstein-Barr virus (strain AG876)), Q1HVG2; inhibition, % (tested at 21.74 µM); in the data active = inhibition above about 50%
Target sequence (Q1HVG2 whole entry, looked up): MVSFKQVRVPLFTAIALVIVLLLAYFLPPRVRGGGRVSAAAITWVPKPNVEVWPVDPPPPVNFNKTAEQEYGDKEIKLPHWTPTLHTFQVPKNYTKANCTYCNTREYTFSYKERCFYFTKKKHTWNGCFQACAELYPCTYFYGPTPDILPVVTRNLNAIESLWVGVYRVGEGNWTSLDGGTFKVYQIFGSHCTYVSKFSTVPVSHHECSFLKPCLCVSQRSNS
Each line names hits and unclear results; the compound was inactive in the other large screens; [ ] = remark or other dose. The list is not random: actives were taken first. Their share in the collection is about 1.7%. Unless noted, the rule behind the calls is not given here.

COC(=O)c1ccccc1NC(=O)c1ccc2nccnc2c1	PABP FP inh active
CSc1nc(=S)c2[nH]c(=S)[nH]c2[nH]1	eIF4H inh 92.3, PABP FP inh active
S=c1[nH]nc(-c2cc(-c3ccccc3)n[nH]2)n1/N=C/C=C/c1ccco1	eIF4H inh 102, PABP FP inh active
CC(=O)c1c(C)oc2ccc(NS(=O)(=O)c3ccc(C)cc3)cc12	none (no result: eIF4E 4G PPI, EBV gp42 block)
O=C(c1ccc(-n2cccn2)cc1)N1CCc2c([nH]c3ccccc23)C1c1ccccn1 (configuration not stated)	none
COC(=O)c1sc(=S)n(-c2cc(F)ccc2F)c1N	MLLE-PAM2 inh 39.5
CCN(CC)S(=O)(=O)c1ccc(Cl)c(C(=O)Oc2cccnc2)c1	eIF4E 4G PPI 58
CC[n+]1c(C)sc2sc3ccccc3c21	PABP FP inh active (no result: MLLE-PAM2 inh)
C/C(=N\NC(=O)c1ccc(NS(=O)(=O)c2cccs2)cc1)c1ccc(Cl)cc1	none
O=C(CC(SCc1ccco1)c1ccc(O)cc1)c1cccs1 (configuration not stated)	none
COc1cc(C(=O)OCC(=O)Nc2ccc(F)cc2F)cc(OC)c1OC	eIF4H inh 72.3, PABP FP inh active
CCn1c(/C=C/c2cc[n+](C)cc2)nc2ccccc21	PABP FP inh active (no result: eIF4E 4G PPI, EBV gp42 block)
Oc1cccc(C=NCc2ccccc2)c1O	eIF4H inh 90, PABP FP inh active
CC(C)N(CCc1ccncc1)C(=S)Nc1cccc(Cl)c1	none
O=c1ccc2[n+]([O-])c3ccc(O)cc3oc-2c1	eIF4H inh inconclusive, PABP FP inh inconclusive, EBV gp42 block 110
Nc1[nH]c2cc([N+](=O)[O-])ccc2c1-c1ccccn1	PABP FP inh active (no result: eIF4E 4G PPI, EBV gp42 block)
CCOC(=O)C1OC1(c1ccccc1)c1ccccc1 (configuration not stated)	none (no result: eIF4H inh, eIF4E 4G PPI, PABP FP inh, EBV gp42 block)
c1ccc(Oc2cccc(Oc3ccccc3)n2)cc1	none (no result: eIF4H inh, eIF4E 4G PPI, PABP FP inh, EBV gp42 block)
N#Cc1ccccc1	none (no result: eIF4H inh, eIF4E 4G PPI, PABP FP inh, EBV gp42 block)
CCCN1C(=O)C2(C(C(=O)c3ccc(C)o3)=C(O)C(=O)N2CCCOC)c2ccccc21 (configuration not stated)	eIF4E 4G PPI 96.2
Cc1cccnc1NC(=O)c1cccc(NC(=O)CC2SC(N3CCCCC3)=NC2=O)c1 (configuration not stated)	none (no result: eIF4H inh, eIF4E 4G PPI, PABP FP inh, EBV gp42 block)
C[C@@H]1CN([C@H](C)CO)C(=O)CCCn2nncc2CO[C@H]1CN(C)Cc1cccc(C(=O)O)c1	none (no result: eIF4H inh, eIF4E 4G PPI, PABP FP inh, EBV gp42 block)
Nc1cccn2c(-c3ccc(Cl)c(Cl)c3)cnc12	eIF4H inh 95, PABP FP inh active
CC(=O)Nc1c(-c2ccccc2)nc2ncccn12	eIF4E 4G PPI 33
O=S(=O)(Cc1ccccc1)C(CCCc1ccccc1)S(=O)(=O)Cc1ccccc1	none (no result: eIF4H inh, eIF4E 4G PPI, PABP FP inh, EBV gp42 block)
COc1ncnc2c1ncn2CCCN(CCCc1ccccc1)CCCn1cnc2c(OC)ncnc21	none (no result: eIF4H inh, eIF4E 4G PPI, PABP FP inh, EBV gp42 block)
O=C(Nc1ncc2c(n1)-c1ccccc1OC2)c1cccc([N+](=O)[O-])c1	none
O=c1c2cc(N3CCOCC3)ccc2[nH]c(=S)n1Cc1ccccc1Cl	none
O=C(CCCc1nc2ccccc2s1)NCc1ccc(F)cc1	none
O=C1/C(=C\c2ccco2)CCC/C1=C\c1ccco1	none
CC1CN(Cc2ccccc2)c2nc3c(c(=O)[nH]c(=O)n3C)n2C1 (configuration not stated)	eIF4E 4G PPI 83
CN(C)c1nc(Nc2ccccc2)nc(Oc2ccc(=O)[nH]n2)n1	none
Cc1cc(C)c(NC(=O)CNC(=O)c2cc([N+](=O)[O-])ccc2N2CCOCC2)c(C)c1	none (no result: eIF4H inh, eIF4E 4G PPI, PABP FP inh, EBV gp42 block)
COc1ccccc1N1C(=O)C2C(C(=O)c3ccccc3)=NN(c3ccc(Br)cc3)C2C1=O (configuration not stated)	eIF4H inh inconclusive, PABP FP inh inconclusive, EBV gp42 block 55
CCn1c(NN)nc2sc3c(c2c1=O)CCC3	eIF4H inh 52, PABP FP inh active
Cc1nonc1OCCNCc1c(C(=O)N(C)C)nc2ccc(Cl)cn12	eIF4H inh 87.4, PABP FP inh active
COC(=O)c1c(NC(=O)CN2C(=O)NC3(CCC(C)CC3)C2=O)sc2c1CCC2 (configuration not stated)	none (no result: eIF4H inh, eIF4E 4G PPI, PABP FP inh, EBV gp42 block)
O=C(CSc1nnc2c3ccccc3c3ccccc3c2n1)Nc1ccccc1	none (no result: MLLE-PAM2 inh)
O=C(COc1ccc(Cl)cc1Cl)N/N=C/c1ccc(OC2OC(CO)C(O)C(O)C2O)cc1 (configuration not stated)	none
O=C(CSc1nc2sccc2c(=O)[nH]1)N1CCN(c2ccccc2)CC1	PABP FP inh active (no result: eIF4E 4G PPI, EBV gp42 block)
CC(CC(=O)NC1CCCC1)c1ccccc1 (configuration not stated)	PABP FP inh active
COc1ccccc1-c1nn2c(-c3ccco3)nnc2s1	eIF4H inh 59
CCCc1nc2sc3ccccc3c(=O)c2c(=O)n1Cc1ccco1	eIF4H inh 64, PABP FP inh active
Cc1ccc(Nc2nc(Oc3ccc(=O)[nH]n3)nc(N(C)C)n2)cc1	eIF4E 4G PPI 74
COc1ccc(CCNC(=O)COC(=O)c2ccc(N3CCCC3=O)cc2)cc1	none
O=[N+]([O-])c1ccc(-c2ccc(/C=N/c3c(-c4ccco4)nc4ccccn34)o2)c(Cl)c1	none (no result: MLLE-PAM2 inh)
N#Cc1c2ccc(OCC(N)=O)cc2n2ccccc12	none
Cc1ccc(-c2cc(-c3ccccc3)c3c(N)c(S(C)(=O)=O)sc3n2)cc1	eIF4H inh 105.0, PABP FP inh active
COc1ccc(C2c3cc(OC)c(OC)cc3CCN2S(C)(=O)=O)cc1OC (configuration not stated)	eIF4H inh inconclusive, eIF4E 4G PPI 42.0, PABP FP inh inconclusive
CC[C@@]1(C(=O)OC)N[C@H](CN(C)C(=O)COc2ccccc2)[C@@H]2C(=O)N(Cc3ccccc3)C(=O)[C@@H]21	none (no result: eIF4H inh, eIF4E 4G PPI, PABP FP inh, EBV gp42 block)
O=C1CCCC(O)=C1C(C#Cc1ccccc1)C1=C(O)CCCC1=O	eIF4E 4G PPI 42[fluorescence artefact?]
Cn1c(=O)c2ncn(CC(=O)NC3CCCCCC3)c2n(C)c1=O	PABP FP inh active
O=C(O)c1cccc(CN2C(=O)c3ccccc3C2=O)c1	none (no result: eIF4E 4G PPI, EBV gp42 block)
COc1ccc(OC)c(NC(=O)C2(C)CCN2C(=O)Cc2ccc(Cl)cc2Cl)c1 (configuration not stated)	none (no result: eIF4H inh, eIF4E 4G PPI, PABP FP inh, EBV gp42 block)
CCN(CC)C(=O)CSc1nnc(COc2ccc(OC)cc2)n1N	none
O=C(CN1C(=O)S/C(=C\c2ccccc2)C1=O)NCCCn1ccnc1	MLLE-PAM2 inh 43 (no result: eIF4E 4G PPI, EBV gp42 block)
CCNC(=O)c1c(N)sc2c1CCCCC2	eIF4H inh 62.2, PABP FP inh active (no result: MLLE-PAM2 inh)
